The values below come from paper PMC12136788.

T1: UNK ZnF1-3 (human, UniProt Q9C0B0 31-174)
T1 sequence: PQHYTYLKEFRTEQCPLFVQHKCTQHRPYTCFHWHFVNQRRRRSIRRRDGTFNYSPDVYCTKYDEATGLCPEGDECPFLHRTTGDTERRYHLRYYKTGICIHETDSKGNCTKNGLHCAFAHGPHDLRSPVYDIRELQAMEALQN

B1: 5253780_5253900_1103_CDS_ENSG00000029725_ENST00000262477|human|control|control (ssRNA)
RNA: GGGAGUUCUACAGUCCGACGAUCAACUUGUCGGAGCUGUUCUGAAGUUAGCACAAUCUCCAUUCGCUGCAUGUCUCUCAUCAGUAAACGCUGAGAUUCCAGAAACUGGUCAUUGGCCUUCUGCCACGUAUGUUUUAACUGGUUCAACAGAGGAUUGAGCAUCA
B2: chr22:32879901:32879902:+_ENSG00000100225_ENST00000397426|hu_mus|hu_hu_hu_mus_False|48_98 (ssRNA)
RNA: GGGAGUUCUACAGUCCGACGAUCCUCUUCCAUACUCGCAUUAUCUUGAAUUGACUCAGCUUCAACAUUUUGACUAGGCCCUUCCAUACUGUCGUCAGUCCAGGCAUCAAAUGGGGUGGCCUGUCCUUGGGAUGAAUCAGUCCCCAACAGAGGAUUGAGCAUCA
B3: chr17:56552419:56552420:-_ENSMUSG00000013236_ENSMUST00000086828|mus_mus|mus_mus_mus_hu_False|78_98 (ssRNA)
RNA: GGGAGUUCUACAGUCCGACGAUCAAAAAAUACACUAUAAAAAAAAAAUGAAAUGUCAGAAAAAGAAGUUACACUGAGAGUUUUAAAAGAAAGCUGGAUUCUGGUCCCAGCCCAGUGUCCCCAGGCUGCAGAGCGGGGAGGAGCCAACAGAGGAUUGAGCAUCA
B4: chr17:56552419:56552420:-_ENSMUSG00000013236_ENSMUST00000086828|mus_mus|mus_mus_mus_hu_False|58_78 (ssRNA)
RNA: B3 RNA with A38U, A39U, G77C, G79C, U81A
B5: chr17:56552419:56552420:-_ENSMUSG00000013236_ENSMUST00000086828|mus_mus|mus_mus_mus_hu_False|1_78 (ssRNA)
RNA: B3 RNA with A38U, A39U, A138C, G139A, C143G
B6: chr17:56552419:56552420:-_ENSMUSG00000013236_ENSMUST00000086828|mus_mus|mus_mus_mus_hu_False|78_88 (ssRNA)
RNA: B3 RNA with A38U, A39U, U48A, G49A, A50G, U53A, G54A, U55A, C56A
B7: 86747786_86748123_1683_CDS_ENSMUSG00000035671_ENSMUST00000039480|mouse|control|control (ssRNA)
RNA: GGGAGUUCUACAGUCCGACGAUCGUGCUGGUAGGCCAGCUUUCGCUUCUCUGGGGCUGAGUCUGGGAAAAGAGAGUGAGGCUCCUCCUCCAGGCGACAGGCCUCCAGCAGUGCCCUGCAGAGGCAGCCAAUGGGAUCCAGGGGCAACAGAGGAUUGAGCAUCA
B8: chr11:77336104:77336105:-_ENSG00000074201_ENST00000525064|hu_mus|hu_hu_hu_mus_False|68_98 (ssRNA)
RNA: GGGAGUUCUACAGUCCGACGAUCCUCACACAUUGCUGUGAACAUUGCCUCCAAUGCUGACUUAUCACUAGGCACAAAUCGAAAUUCAGAAAUGGGUUCAACAUCAUCAUUGUCUUCCUCAUCUUCAUCAGAGAGAGGUUCUUUCAACAGAGGAUUGAGCAUCA
B9: chr16:5009651:5009652:-_ENSMUSG00000022540_ENSMUST00000023191|mus_hu|FALSE|FALSE (ssRNA)
RNA: GGGAGUUCUACAGUCCGACGAUCUGCAGGGAGACGGUGAAGUAGACCAGGGCGUCGUUGAGCCAGGGGAUCACGCACUCCACUUUGUGCACGUGGCUCACCUCCAGGCGCUGAGAGCCCCACUCGAACAUGGCCCCAGGGCUACAACAGAGGAUUGAGCAUCA
B10: 133220860_133220980_1226_CDS_ENSMUSG00000043257_ENSMUST00000062118|mouse|control|control (ssRNA)
RNA: GGGAGUUCUACAGUCCGACGAUCGUAUAUUAGAGGAAGGUCCCAGGAGCACCAUGGGGGUGCAUUUUCUCCUGCAAGCCGGUAGCCUUUGUCGGCAGCUAGCUGCAGCAAGGGCUCAGGGAUGGAGGGGGCUGAGCCUGGUGACAACAGAGGAUUGAGCAUCA
B11: chr7:141441981:141441982:+_ENSG00000106028_ENST00000265304|hu_mus|hu_hu_hu_mus_False|48_88 (ssRNA)
RNA: GGGAGUUCUACAGUCCGACGAUCCUCAUGUCUUACAAACUGACGAAGUACCUGUAACACAGGUCUUCGAAACAUGGCUUCUGUUUUCUUUUCUUACUAAUCUUUAGGCUUUUCCUAAAGGAAAGAAAGAAAAGAGAAAAAUGACAACAGAGGAUUGAGCAUCA
B12: chr17:56552419:56552420:-_ENSMUSG00000013236_ENSMUST00000086828|mus_mus|mus_mus_mus_hu_False|78_78 (ssRNA)
RNA: B3 RNA with A38U, A39U
B13: chr17:56552419:56552420:-_ENSMUSG00000013236_ENSMUST00000086828|mus_mus|mus_mus_mus_hu_False|18_78 (ssRNA)
RNA: B3 RNA with A38U, A39U, U117G, C119A, C120G, C121G, A122C, G123A, C125G, U126G
B14: chr17:56552419:56552420:-_ENSMUSG00000013236_ENSMUST00000086828|mus_mus|mus_mus_mus_hu_False|38_78 (ssRNA)
RNA: GGGAGUUCUACAGUCCGACGAUCAAAAAAUACACUAUUUAAAAAAAAUGAAAUGUCAGAAAAAGAAGUUACACUGAGAGUUUUAAAAGAAAGCUGGAAAAAAAAUGCAGCCCAGUGUCCCCAGGCUGCAGAGCGGGGAGGAGCCAACAGAGGAUUGAGCAUCA
B15: chr17:56552419:56552420:-_ENSMUSG00000013236_ENSMUST00000086828|mus_mus|mus_mus_mus_hu_False|48_78 (ssRNA)
RNA: B3 RNA with A38U, A39U, G88A, G92A, C93U, U94A, G95A
B16: chr4:153332861:153332862:-_ENSG00000109670_ENST00000281708|hu_mus|FALSE|FALSE (ssRNA)
RNA: GGGAGUUCUACAGUCCGACGAUCCUCCUCUUGAUGUCUCGCUUGCUGCUGUGGAUCCUCCUCAACCACGCGAUUCAUCUGUCCCUCAUCAACCUGGCUUGAGGAAGCAUUCCCUCUCAGAGAGCCUCCAGUUCGUCGUCUUUUCAACAGAGGAUUGAGCAUCA
B17: 46544062_46544572_2905_CDS_ENSG00000123200_ENST00000242848|human|control|control (ssRNA)
RNA: GGGAGUUCUACAGUCCGACGAUCUUCUUGAGGUCGUACAACUUGGCUCAAGAGUCUGUGUUUUUCAUUUUUAUCAUCUCCACUGUUGUAGGCAUCACUGUCCGGAGAAUGUUCACGCCGGCGCUUCGGGGACUGUCUAGGGCUCAACAGAGGAUUGAGCAUCA
B18: chr2:180329438:180329439:+_ENSMUSG00000049401_ENSMUST00000029087|mus_mus|FALSE|FALSE (ssRNA)
RNA: GGGAGUUCUACAGUCCGACGAUCCUCAGAGACACCCUGAGGAUCUGGCUCCCCUGGGACCUGCUCCUGCCUGUUCCCCUCCAACUUCCUCUUCUUGCUUUCUUUGGGACUCGGGGACUUAGCCUCAUGCCUUUGGUCCCCAUCCAACAGAGGAUUGAGCAUCA
B19: chr3:150289932:150289933:+_ENSG00000144895_ENST00000460851|hu_hu|hu_hu_hu_mus_False|18_28 (ssRNA)
RNA: GGGAGUUCUACAGUCCGACGAUCCUUGUAGUUUUUAACAUCCCAUACUUCCAUUUGUCCUCGAAGAUUUCCAAAUCCAGCCAGCACUAAUAUAUGUCCAUGAGGGCUAUAGUAGGCUGCAUUACGAGGACCAGUCCCAAAGUCCAACAGAGGAUUGAGCAUCA
B20: chr16:94664382:94664383:+_ENSMUSG00000040785_ENSMUST00000117648|mus_hu|FALSE|FALSE (ssRNA)
RNA: GGGAGUUCUACAGUCCGACGAUCAAAAGCUGGUGCUGAAGAUGAAUCUGACACUGGUUUAGACUUUACAUCUGGUUUAAAUUCCCUAGCAGCUGGAUUCAGUUGUAGUUUAACUCGUACAUACUCCCCUGCUUUUGAAAUUUCCAACAGAGGAUUGAGCAUCA
B21: chr11:88707168:88707169:-_ENSMUSG00000018428_ENSMUST00000018572|mus_mus|FALSE|FALSE (ssRNA)
RNA: GGGAGUUCUACAGUCCGACGAUCAAGGGGAAGAGCGAACGCAACUGGAUUGCCAUCUUGGAGUCAGUCGAUGUGAAGUAGCUACACCUGCUCCUGGGCGACCGUCUAGGCACUCAAUCCUCCCGCCACCGCCCCCUGGCCCCCCAACAGAGGAUUGAGCAUCA
B22: chr3:184044699:184044700:+_ENSG00000114867_ENST00000411531|hu_hu|motif|central (ssRNA)
RNA: GGGAGUUCUACAGUCCGACGAUCAUUAUCUGUGCUUUCUGUGGGUACCGCUUGUUGAAGGGCUGAGAAGCGAUUCAAAGUACGGGUAGCUGGGCGAGCAGCUUCUGAUGCUGCGUCUGAGGGCUUGGCUCCUGAGCCUCCGCUCAACAGAGGAUUGAGCAUCA

Substitutions are numbered along the chain they refer to. In all, about 24,000 sequences were measured (“enrichment r”: median about 0.99, highest 2% from about 3.7 on). Many of the other results were omitted from the sample, so the highest values are more common in it than they were.

For this assay, the target named is T1, UNK ZnF1-3. Briefly: nsRBNS (natural sequence RNA bind-n-seq); RBNS binding buffer (assumed for nsRBNS): 25 mM Tris pH 7.5, 150 mM KCl, 3 mM MgCl2, 0.01% Triton X-100, 500 ug/ml BSA, 20 U/ml SUPERase-In, 4 C; UNK is unkempt and MSI1 is Musashi-1; names of the RNAs are library labels; protein concentration not given here; high values mean tight binding.
In the case of B1, the binding signal worked out at 0.594 enrichment R.

In turn, B2 yielded a binding signal of 0.919 enrichment R.

On to B3, for which the binding signal is 8.48 enrichment R.

The molecule B4 had a binding signal of 8.52 enrichment R.

Take B5: the binding signal turned out to be 3.68 enrichment R.

B6 returned a binding signal of 12.6 enrichment R.

Take B7: the binding signal was 0.778 enrichment R.

Molecule B8 gave a binding signal of 0.885 enrichment R.

Molecule B9 returned a binding signal of 0.75 enrichment R.

With B10, the binding signal came to 1.08 enrichment R.

The molecule B11 displayed a binding signal of 0.351 enrichment R.

Take B12: the binding signal was determined as 4.51 enrichment R.

Take B13: the binding signal came to 3.82 enrichment R.

B14 returned a binding signal of 9.26 enrichment R.

B15 had a binding signal of 9.32 enrichment R.

As for B16, the binding signal came out at 0.439 enrichment R.

With B17, the binding signal was 0.885 enrichment R.

B18 gave a binding signal of 0.716 enrichment R.

Regarding B19, the binding signal turned out to be 0.862 enrichment R.

The molecule B20 yielded a binding signal of 1 enrichment R.

B21 yielded a binding signal of 1.08 enrichment R.

For B22, the binding signal was 0.754 enrichment R.
